Results from PubChem BioAssay (Tox21).
Inconclusive results are not listed. Entries that show only a call come without a potency. Some structures have more than one record in an assay (separate samples or runs), and their calls can disagree. The source made the active and inactive calls. Unless noted, the call rests on the fitted dose curve; in most records, active means well fitted curve in the direction sought with a large enough effect in the repeat runs; inconclusive means weak or mixed curves; inactive means no such curve, though single readings can be large; an effect the other way counts as inactive or inconclusive.

Columns and labels:
[1] = qHTS assay to identify small molecule agonists of the peroxisome proliferator-activated receptor delta (PPARd) signaling pathway - cell viability counter screen (AID 743211); further: nearly all actives have a fitted effect of over 55% in size
Outline: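 HEK293H PPARd-bla, 3000 cells/well; 5 h preincubation 37C/5% CO2; cpd in DMSO, 17 h 37C; B/G FRET substrate 2 h RT; CellTiter-Glo 30 min RT, luminescence.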

[2] = qHTS assay to identify small molecule antagonists of the peroxisome proliferator-activated receptor delta (PPARd) signaling pathway - cell viability counter screen (AID 743213); further: nearly all actives have a fitted effect of over 50% in size
Outline: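 HEK293H cells with the PPARd UAS-bla reporter, co-treated 17 h at 37 C with compounds and L165041 (300 nM final), were lysed with CellTiter-Glo. Luminescence indicated viable cell content.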

[3] = target: Peroxisome proliferator-activated receptor delta (Homo sapiens) (UniProt Q03181); experiment: qHTS assay to identify small molecule antagonists of the peroxisome proliferator-activated receptor delta (PPARd) signaling pathway (AID 743215; active means well fitted inhibition curve with a large enough effect in the signal ratio in the repeat runs, not every such curve was filed as active; the % refers to the signal ratio;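 further: cells stimulated with agonist L165041 at 300 nM final during compound exposure; series mostly up to about 62 µM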)
Chain of Peroxisome proliferator-activated receptor delta (Homo sapiens) (Q03181 whole entry, looked up): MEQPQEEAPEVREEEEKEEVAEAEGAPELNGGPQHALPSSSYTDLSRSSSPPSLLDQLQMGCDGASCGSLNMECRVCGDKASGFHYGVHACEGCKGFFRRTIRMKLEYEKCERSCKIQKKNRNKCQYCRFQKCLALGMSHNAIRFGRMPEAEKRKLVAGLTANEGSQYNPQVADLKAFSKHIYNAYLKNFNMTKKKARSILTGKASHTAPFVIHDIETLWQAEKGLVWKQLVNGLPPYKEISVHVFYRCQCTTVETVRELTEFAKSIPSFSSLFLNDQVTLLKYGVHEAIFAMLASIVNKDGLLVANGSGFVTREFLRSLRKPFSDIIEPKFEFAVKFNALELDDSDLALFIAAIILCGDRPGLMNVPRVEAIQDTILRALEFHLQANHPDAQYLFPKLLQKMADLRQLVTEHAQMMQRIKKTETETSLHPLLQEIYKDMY
Outline: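 PPARd UAS-bla HEK293H cells were pre-incubated 5 h at 37 C, then given test compounds in DMSO plus agonist L165041 (300 nM final). After 17 h at 37 C, beta-lactamase FRET substrate was added; fluorescence read after 2 h at room temperature.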

[4] = target: Bile acid receptor (Homo sapiens) (UniProt Q96RI1); experiment: qHTS assay to identify small molecule antagonists of the farnesoid-X-receptor (FXR) signaling pathway (AID 743217; active means well fitted inhibition curve with a large enough effect in the signal ratio in the repeat runs, not every such curve was filed as active; the % refers to the signal ratio)
Chain of Bile acid receptor (Homo sapiens) (Q96RI1 whole entry, looked up): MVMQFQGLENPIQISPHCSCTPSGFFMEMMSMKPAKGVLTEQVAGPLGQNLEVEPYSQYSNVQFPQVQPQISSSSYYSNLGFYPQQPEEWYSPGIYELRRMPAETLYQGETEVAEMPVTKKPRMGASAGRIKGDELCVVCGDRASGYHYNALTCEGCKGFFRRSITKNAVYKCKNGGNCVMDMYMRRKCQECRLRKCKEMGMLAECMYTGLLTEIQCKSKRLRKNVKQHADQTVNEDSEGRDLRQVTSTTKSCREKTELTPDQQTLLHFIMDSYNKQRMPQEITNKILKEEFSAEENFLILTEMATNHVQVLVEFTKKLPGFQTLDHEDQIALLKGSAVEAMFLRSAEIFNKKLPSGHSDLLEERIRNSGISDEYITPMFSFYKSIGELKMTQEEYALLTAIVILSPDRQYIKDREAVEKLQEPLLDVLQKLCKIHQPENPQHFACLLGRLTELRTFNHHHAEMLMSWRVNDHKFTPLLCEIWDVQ
Outline: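 FXR-UAS-bla HEK 293T cells pre-incubated 5 h at 37 °C, then exposed to compounds with chenodeoxycholic acid (50 uM final) for 16 h at 37 °C. Beta-lactamase reporter read by LiveBLAzer B/G FRET substrate fluorescence after 2 h at room temperature.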

[5] = qHTS assay to identify small molecule agonists of the farnesoid-X-receptor (FXR) signaling pathway - cell viability counter screen (AID 743218); further: nearly all actives have a fitted effect of over 45% in size
Outline: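 FXR-UAS-bla HEK 293T cells, plated 5 h at 37 C, were exposed to compounds for 16 h at 37 C. CellTiter-Glo was then added to the same wells as the bla readout; luminescence read after 30 min at room temperature.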

[6] = target: Bile acid receptor (Homo sapiens) (UniProt Q96RI1); experiment: qHTS assay to identify small molecule agonists of the farnesoid-X-receptor (FXR) signaling pathway (AID 743220; active means well fitted activation curve with a large enough effect in the signal ratio in the repeat runs, not every such curve was filed as active; the % refers to the signal ratio)
Outline: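 Beta-lactamase reporter under UAS control in GeneBLAzer FXR HEK 293T cells (5000/well) measured with LiveBLAzer FRET substrate after 2 h at room temperature. Compound exposure lasted 16 h at 37C.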

[7] = qHTS assay to identify small molecule antagonists of the farnesoid-X-receptor (FXR) signaling pathway - cell viability counter screen (AID 743221; active means well fitted cell-killing curve with a large enough effect in the repeat runs, not every such curve was filed as active; further: nearly all actives have a fitted effect of over 50% in size)
Outline: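 Luminescence from CellTiter-Glo measures cytotoxicity in GeneBLAzer FXR-UAS-bla HEK 293T cells. Cells were exposed to compounds with 50 uM chenodeoxycholic acid (final) for 16 h at 37 C, in wells also used for the reporter readout.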

[8] = target: Vitamin D3 receptor (Homo sapiens) (UniProt P11473); experiment: qHTS assay to identify small molecule antagonists of the vitamin D receptor (VDR) signaling pathway (AID 743223; active means well fitted inhibition curve with a large enough effect in the signal ratio in the repeat runs, not every such curve was filed as active; the % refers to the signal ratio)
Chain of Vitamin D3 receptor (Homo sapiens) (P11473 whole entry, looked up): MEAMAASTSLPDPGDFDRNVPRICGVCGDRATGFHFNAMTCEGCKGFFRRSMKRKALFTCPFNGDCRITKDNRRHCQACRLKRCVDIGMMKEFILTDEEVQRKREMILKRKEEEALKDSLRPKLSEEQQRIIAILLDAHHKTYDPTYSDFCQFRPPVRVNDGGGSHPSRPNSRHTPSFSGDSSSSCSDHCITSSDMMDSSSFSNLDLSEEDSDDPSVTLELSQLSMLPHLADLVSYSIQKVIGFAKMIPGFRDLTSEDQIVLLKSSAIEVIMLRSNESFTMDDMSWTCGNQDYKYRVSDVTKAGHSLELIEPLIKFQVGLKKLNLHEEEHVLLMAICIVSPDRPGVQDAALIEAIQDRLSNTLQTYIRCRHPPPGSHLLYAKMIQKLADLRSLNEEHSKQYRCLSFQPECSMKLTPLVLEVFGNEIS
Outline: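 Antagonist mode uses 1alpha,25-dihydroxyvitamin D3 at 3 nM final as stimulus. VDR-bla cells receive compounds in DMSO, incubate 16 h at 37C, then a beta-lactamase FRET substrate for 2 h at room temperature before fluorescence measurement.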

[9] = qHTS assay to identify small molecule agonists of the vitamin D receptor (VDR) signaling pathway - cell viability counter screen (AID 743224); further: series mostly up to about 63 µM; nearly all actives have a fitted effect of over 50% in size
Outline: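 VDR-bla cells were preincubated 4 h at 37C/5% CO2, then exposed to compounds for 16 h. After the 2 h room-temperature bla FRET read, CellTiter-Glo was added to the same wells and luminescence read after 30 min.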

[10] = qHTS assay to identify small molecule antagonists of the vitamin D receptor (VDR) signaling pathway - cell viability counter screen (AID 743225); further: nearly all actives have a fitted effect of over 50% in size
Outline: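 Read-out: CellTiter-Glo luminescence measured 30 min after reagent addition at room temperature. Cells were VDR-bla HEK 293T exposed 16 h at 37C, 5% CO2, to compound with 3 nM final calcitriol agonist.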

[11] = qHTS assay to identify small molecule agonists of the NFkB signaling pathway - cell viability counter screen (AID 1159515; calls by dose curve; further: series mostly up to about 61 µM; nearly all actives have a fitted effect of over 55% in size)
Outline: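 NFkB-bla ME-180 cells, 2,000/well, were plated overnight at 37 C, 5% CO2, then exposed to compounds in DMSO for 5 hr. After the bla FRET read, CellTiter-Glo was added to the same wells; luminescence was read after 30 min at room temperature.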

[12] = qHTS assay to identify small molecule agonists of the endoplasmic reticulum stress response signaling pathway (AID 1159516; active means well fitted activation curve with a large enough effect in the signal ratio in the repeat runs, not every such curve was filed as active; the % refers to the signal ratio)
Outline: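 CellSensor ESRE-bla HeLa cells, carrying a beta-lactamase reporter driven by the ER stress response element, were plated overnight and exposed to compounds for 5 hr at 37 C. Reporter activity was read as FRET substrate fluorescence after 2 hr at room temperature.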

[13] = qHTS assay to identify small molecule agonists of the endoplasmic reticulum stress response signaling pathway - cell viability counter screen (AID 1159517; calls by dose curve)
Outline: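 Counter-screen wells were identical to the reporter wells. Cells were plated at 1,500 per well and dosed for 5 hr, then read for luminescence 30 min after CellTiter-Glo addition.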

[14] = qHTS assay to identify small molecule antagonists of the retinoid-related orphan receptor gamma (ROR-gamma) signaling pathway - cell viability counter screen (AID 1159520); further: nearly all actives have a fitted effect of over 50% in size
Outline: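 Tet-on ROR gamma CHO cells were given compounds for 2 hr, then doxycycline hyclate at 1 uM final, and incubated 16 hr at 37 C. Viability was measured as ATP content by CellTiter-Glo luminescence.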

[15] = target: Nuclear receptor ROR-gamma (Homo sapiens) (UniProt P51449); experiment: qHTS assay to identify small molecule antagonists of the retinoid-related orphan receptor gamma (ROR-gamma) signaling pathway (AID 1159521)
Outline: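 CHO Tet-on RORγ, RORE-luc reporter. Cpd 2 h pre-incubation, then dox hyclate 1 uM final, 16 h, 37 C/5% CO2. ONE-Glo luminescence; decrease = antagonist.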

[16] = qHTS assay to identify small molecule agonists of the AP-1 signaling pathway - cell viability counter screen (AID 1159525; calls by dose curve; further: nearly all actives have a fitted effect of over 55% in size)
Outline: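 AP-1-bla ME-180 cells in Opti-MEM with 0.5% dialyzed FBS, compound exposure 5 h at 37 C in 15-point titration. Viability read in the same wells as ATP content by CellTiter-Glo luminescence, normalised to tetra-n-octylammonium bromide and DMSO controls.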

[17] = qHTS assay to identify small molecule agonists of the AP-1 signaling pathway (AID 1159526; calls by dose curve)
[18] = target: Retinoic acid receptor RXR-alpha (Homo sapiens) (UniProt P19793); experiment: qHTS assay to identify small molecule agonists of the RXR signaling pathway (AID 1159527; calls by dose curve; further: nearly all actives have a fitted effect of over 35% in size; further: potency means the concentration at half of the fitted maximal effect)
Chain of Retinoic acid receptor RXR-alpha (Homo sapiens) (P19793 whole entry, looked up): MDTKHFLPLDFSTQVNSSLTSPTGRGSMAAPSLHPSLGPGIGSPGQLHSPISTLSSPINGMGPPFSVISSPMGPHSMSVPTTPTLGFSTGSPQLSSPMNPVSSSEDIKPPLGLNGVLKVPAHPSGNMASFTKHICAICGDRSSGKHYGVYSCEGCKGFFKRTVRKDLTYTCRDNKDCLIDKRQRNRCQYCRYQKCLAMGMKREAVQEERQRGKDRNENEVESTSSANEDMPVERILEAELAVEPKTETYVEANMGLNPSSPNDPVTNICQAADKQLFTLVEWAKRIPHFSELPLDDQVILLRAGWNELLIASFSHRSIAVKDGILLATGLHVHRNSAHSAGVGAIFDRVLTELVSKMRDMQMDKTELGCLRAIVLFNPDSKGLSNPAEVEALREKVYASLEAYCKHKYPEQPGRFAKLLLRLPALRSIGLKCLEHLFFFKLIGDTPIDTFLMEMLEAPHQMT
Outline: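 Read-out: beta-lactamase FRET ratio (405 nm excitation, 460 and 530 nm emission) after 2 hr substrate loading at room temperature. Cells were RXR-alpha-UAS-bla HEK 293T treated with compounds for 16 hr in 2% charcoal-stripped FBS medium.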

[19] = target: Peroxisome proliferator-activated receptor delta (Homo sapiens) (UniProt Q03181); experiment: qHTS assay to identify small molecule agonists of the peroxisome proliferator-activated receptor delta (PPARd) signaling pathway (AID 743212; calls by dose curve)
Outline: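 Quantitative high-throughput agonist screen in a HEK293H beta-lactamase reporter line under UAS control. Compounds in DMSO, at 37 C. Fluorescence read after 2 h with FRET substrate at room temperature.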

[20] = target: Vitamin D3 receptor (Homo sapiens) (UniProt P11473); experiment: qHTS assay to identify small molecule agonists of the vitamin D receptor (VDR) signaling pathway (AID 743222; calls by dose curve)
Outline: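 VDR-bla cells were plated 4 h at 37C/5% CO2, then exposed to compounds in DMSO for 16 h. After LiveBLAzer B/G FRET substrate addition and 2 h at room temperature, beta-lactamase reporter fluorescence was read.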

Row | SMILES | Potency [1] | Potency [2] | Potency [3] | Potency [4] | Potency [5] | Potency [6] | Potency [7] | Potency [8] | Potency [9] | Potency [10] | Potency [11] | Potency [12] | Potency [13] | Potency [14] | Potency [15] | Potency [16] | outcome [17] | Potency [18] | Potency [19] | outcome [20]
1 | C=C(CC(=O)O)C(=O)O | inactive | inactive | inactive | inactive | inactive | inactive | inactive | inactive | inactive | inactive | inactive | inactive | inactive | inactive | inactive | inactive | inactive | inactive | – | –
2 | OCC(O)CS (stereo not drawn) | inactive | inactive | inactive | – | inactive | – | inactive | inactive | inactive | inactive | inactive | inactive | inactive | inactive | inactive | inactive | inactive | inactive | inactive | inactive
3 | Cc1ccc([N+](=O)[O-])cc1N | inactive | inactive | inactive | inactive | inactive | inactive | – | inactive | inactive | inactive | inactive | inactive | inactive | inactive | inactive | inactive | inactive | 21.8 µM (active) and inactive | inactive | –
4 | COC(=O)OC | inactive | inactive | inactive | – | inactive | – | inactive | – | inactive | inactive | inactive | inactive | inactive | inactive | inactive | inactive | inactive | inactive | inactive | –
5 | CC(=O)OC(C)(C)C1CC=C(C)CC1 (stereo not drawn) | inactive | inactive | inactive | – | inactive | – | inactive | inactive | inactive | – | inactive | inactive | inactive | inactive | inactive | inactive | inactive | inactive | – | –
6 | CO[Si](CCCNCCN)(OC)OC | inactive | inactive | inactive | – | inactive | – | inactive | inactive | inactive | inactive | inactive | inactive | inactive | inactive | inactive | inactive | inactive | inactive | – | inactive
7 | O=[N+]([O-])c1ccccc1C(F)(F)F | inactive | inactive | inactive | – | inactive | – | – | inactive | inactive | inactive | inactive | inactive | inactive | inactive | inactive | inactive | inactive | inactive | inactive | inactive
8 | CC(C)(CO)CO | inactive | inactive | inactive | – | inactive | – | inactive | – | inactive | inactive | inactive | inactive | inactive | inactive | inactive | inactive | inactive | inactive | inactive | –
9 | CC(O)CNCC(C)O (stereo not drawn) | inactive | inactive | inactive | – | inactive | – | inactive | inactive | inactive | inactive | inactive | inactive | inactive | inactive | inactive | inactive | inactive | inactive | – | inactive
10 | CCCCCCCCO | inactive | inactive | inactive | – | inactive | – | inactive | inactive | inactive | – | inactive | inactive | inactive | inactive | inactive | inactive | inactive | inactive | – | –
11 | OC[C@H]1O[C@@H](Oc2ccc(O)cc2)[C@H](O)[C@@H](O)[C@@H]1O | inactive | inactive | inactive | – | inactive | – | inactive | inactive | inactive | inactive | inactive | inactive | inactive | inactive | inactive | inactive | inactive | inactive | inactive | –
12 | N[C@@H](Cc1cc(I)c(Oc2ccc(O)c(I)c2)c(I)c1)C(=O)O | inactive | inactive | inactive | – | inactive | – | inactive | inactive | inactive | inactive | inactive | inactive | inactive | inactive | inactive | inactive | inactive | inactive | – | inactive
13 | O=C(c1ccccc1)c1ccc(O)c(O)c1O | inactive | inactive | – | – | inactive | – | – | inactive | inactive | inactive | inactive | inactive | inactive | inactive | inactive | inactive | inactive | inactive | inactive | –
14 | CCCCCNCCCCC | inactive | inactive | inactive | – | inactive | – | inactive | inactive | inactive | inactive | inactive | inactive | inactive | inactive | inactive | inactive | inactive | inactive | – | inactive
15 | CCCCC(CC)COC(=O)c1ccc(C(=O)OCC(CC)CCCC)cc1 (stereo not drawn) | inactive | inactive | inactive | inactive | inactive | inactive | inactive | – | inactive | inactive | inactive | inactive | inactive | inactive | inactive | inactive | inactive | inactive | inactive | –
16 | C=CC(C)(C)C | inactive | inactive | inactive | – | inactive | – | inactive | inactive | inactive | – | inactive | inactive | inactive | inactive | inactive | inactive | inactive | inactive | – | –
17 | COc1c(Cl)ccc(Cl)c1C(=O)O | inactive | inactive | inactive | – | inactive | – | inactive | inactive | inactive | inactive | inactive | inactive | inactive | inactive | inactive | inactive | inactive | inactive | inactive | –
